Where “and” joins values, the source holds several entries; their conditions need not be identical. Equal entries are not always repeated. Among all 16,000 compounds or so, about 4,000 (25%) were called active. About 26% were inconclusive and are not listed. Not all results are given here. Values without a mark were called inactive. Calls follow the shape of the dose curve; as a rule, active = well fitted curve in the direction sought with a large enough effect; inconclusive = small, poorly fitted or top-dose-only effect, or effect the other way; inactive = no such curve, though single readings can be large or run the other way.
% is scaled to controls: 0 for no effect and ±100 for the full control effect.

Cytochrome P450 2C9 (Homo sapiens), sequence (P11712 whole entry, looked up): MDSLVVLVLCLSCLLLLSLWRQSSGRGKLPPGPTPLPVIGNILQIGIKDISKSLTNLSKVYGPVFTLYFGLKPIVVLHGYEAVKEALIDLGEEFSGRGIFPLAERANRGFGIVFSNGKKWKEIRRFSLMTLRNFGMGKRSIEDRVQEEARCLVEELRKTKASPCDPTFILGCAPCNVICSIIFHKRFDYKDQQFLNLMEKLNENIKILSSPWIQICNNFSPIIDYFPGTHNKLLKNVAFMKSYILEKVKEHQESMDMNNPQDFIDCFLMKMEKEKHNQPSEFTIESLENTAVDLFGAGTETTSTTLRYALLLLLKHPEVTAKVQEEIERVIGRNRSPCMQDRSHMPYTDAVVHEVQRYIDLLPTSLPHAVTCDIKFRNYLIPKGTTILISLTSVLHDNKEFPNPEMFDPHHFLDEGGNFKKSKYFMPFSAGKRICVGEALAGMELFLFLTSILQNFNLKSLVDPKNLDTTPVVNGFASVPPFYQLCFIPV

This assay concerns the target Cytochrome P450 2C9 (Homo sapiens) (UniProt P11712). Put plainly: Cytochrome panel assay with activity outcomes. Conditions: recombinant CYP, pro-luciferin dealkylation, luminescence, p450-cyp2c9; series mostly up to 57.1 µM; activity, negative = inhibition: at the top concentration.
Consider `CO[C@@H](NC(N)=O)C(=O)O`, for which the activity, negative = inhibition was 25.8% [at 11.4 µM].

In the case of `COC(=O)c1c(C)oc2ccc(N(C(=O)c3ccncc3)S(=O)(=O)c3ccccc3)cc12`, the AC50 – broadly, the concentration giving half of the maximal activity seen – was 2.51 µM (active).

Take `CCCOc1ccccc1C1CC(=O)NC(C)=C1C(=O)OCC(C)C` (centres undefined): the AC50 was 1.12 µM (active).

On to `COC(=O)c1sccc1NC(=O)CSc1ccc(Cl)cc1`, for which the AC50 is 15.8 µM (active).

Regarding `Cc1nc2ncnn2c(C)c1CCC(=O)NCc1ccccc1`, the “activity, negative = inhibition” value is -18.2%.

As to `O=C1c2cccnc2C(O)N1C1CCCCC1` (centres undefined), the “activity, negative = inhibition” value was -10.4%.

Take `COc1ccccc1-c1nccc(NCc2ccccc2)n1`: the activity, negative = inhibition was 4.32% [at 2.29 µM].

Take `O=c1cc(CN2CCN(c3ccc(F)cc3)CC2)c2cc3c(cc2o1)CCCC3`: the “activity, negative = inhibition” value is -15.2%.

In the case of `Cc1ccc2nc(SCC(=O)Nc3nnc(SCC(N)=O)s3)[nH]c2c1`, the half-maximal activity concentration (AC50) is 11.2 µM (active).

As for `Oc1c(Cl)cc(C(c2cc(Cl)c(O)c(Cl)c2)C(c2cc(Cl)c(O)c(Cl)c2)c2cc(Cl)c(O)c(Cl)c2)cc1Cl`, the concentration at half-maximal activity (AC50) was 0.1 µM (active).

In the case of `O=C1c2ccccc2CCC12N=NCC2c1ccc(Cl)cc1` (centres undefined), the AC50 is 14.1 µM (active).

`CC(C)C(=O)N[C@@H]1CCCN1C(=O)/C=C\c1ccccc1`: the activity, negative = inhibition was -11.6% [at 11.4 µM].

Consider `Cc1ccc(NC(=S)NC2CCCC2)cc1`, for which the “activity, negative = inhibition” value was -11.4%.

For `COC(=O)[C@@]1(Cc2ccc(F)cc2)[C@@H]2C(=CC(=O)[C@H]2CC(=O)C(=O)N2CCCC2)CN1C(=O)c1ccccc1`, the AC50 is 10 µM (active).

As to `c1ccc(CN2CCC3(CCCc4ccccc43)CC2)cc1`, the “activity, negative = inhibition” value was -8.57%.

In the case of `COc1ccc(-n2ccnc2SCC(=O)Nc2ccccc2)cc1`, the AC50 was 5.01 µM (active).

Turning to `CC(=O)OC1CCC(OC(C)=O)c2c1n([O-])c(C)c(C)[n+]2=O` (centres undefined), the “activity, negative = inhibition” value is -6.01%.

For `O=C(c1ccccc1)c1nn(-c2ccccc2)c(=O)cc1C(F)(F)F`, the AC50 was 10 µM (active).

For the molecule `Nc1ccc(N=Nc2c(S(=O)(=O)O)cc3ccccc3c2S(=O)(=O)O)cc1`, the activity, negative = inhibition is 8.14% [at 11.4 µM].

On to `COc1cccc2c1[C@@H]1CN(CCCCn3c(=O)[nH]c4c(sc5ncc(-c6ccccc6)nc54)c3=O)C[C@H]1CO2`, for which the “activity, negative = inhibition” value is -12%.

Consider `CCOC(=O)N1CCN(c2nc(-c3ccco3)cc(C(F)(F)F)n2)CC1`, for which the AC50 was 1.12 µM (active).

As to `O=C(O)CC(c1cccc2ccccc12)n1cccc1` (centres undefined), the AC50 was 8.91 µM (active).

On to `CCC(CC)C(=O)Nc1ccc(C)c(O)c1`, for which the AC50 was 3.16 µM (active).

For `CCC/C=C(\CCC)C(NS(=O)(=O)c1ccc(C(F)(F)F)cc1)c1ccc(-c2ccccc2)cc1` (centres undefined), the “activity, negative = inhibition” value is -29.2%.

In the case of `CC(c1ccc(Cl)cc1)n1c(-c2ccc3ccccc3n2)n[nH]c1=S` (centres undefined), the AC50 is 2.51 µM (active).

With `CN(C)S(=O)(=O)c1ccc(NC(=O)COC(=O)c2ccccn2)cc1`, the AC50 was 10 µM (active).

Regarding `O=c1[nH]c(=O)n([C@@H]2C[C@H](O)[C@H](CO)O2)cc1I`, the activity, negative = inhibition was -5.5% [at 25.6 µM].

On to `O=c1n(-c2ccccc2)c(=O)n2n1CC[C@H]1/C(=N\OC[C@@H](O)COCc3ccco3)[C@H]3O[C@@H]3[C@@H](O)[C@@H]12`, for which the activity, negative = inhibition is 19.1% [at 11.4 µM] and 17% [at 11.4 µM].

Consider `COC(=O)[C@@]1(Cc2ccc(F)cc2)[C@H]2c3cc(C(=O)N4CCCC4)n(Cc4ccc(S(C)(=O)=O)cc4)c3C[C@H]2CN1C(=O)c1ccccc1`, for which the AC50 was 25.1 µM (active).

Consider `C[C@](O)(C(=O)Nc1ccc(S(=O)(=O)c2ccccc2)cc1)C(F)(F)F`, for which the “activity, negative = inhibition” value was -10.9%.

With `Cc1ccc(-c2ccc(/C=N/N3C(=O)C4C5C=CC(C6CC56)C4C3=O)o2)c([N+](=O)[O-])c1` (centres undefined), the AC50 was 5.01 µM (active).

Turning to `CC(=O)c1ccc(OC(=O)C2c3ccccc3Oc3ccccc32)cc1`, the AC50 is 28.2 µM (active).

`CCC(=O)N1CCN(C(=O)c2ccccc2)CC1`: the “activity, negative = inhibition” value was 7.52%.

With `COCCn1c(=O)c(-c2cccc(Cl)c2)nc2cncnc21`, the “activity, negative = inhibition” value is -28.7%.

For `CN(C)Cc1ccccc1-c1nc(NCc2ccccc2)c2ccccc2n1`, the activity, negative = inhibition was -6.5% [at 2.29 µM].

As for `CC1=C(C#N)C(Nc2ccc(Cl)cn2)(C(F)(F)F)C(=O)N1` (centres undefined), the AC50 was 14.1 µM (active).

`CCC(=O)OCN1C(=O)C=CC1=O`: the activity, negative = inhibition was 22.6% [at 11.4 µM].

For `Cc1nnc(-c2cnn(-c3ccccc3)c2N)n1Cc1ccncc1`, the AC50 is 14.1 µM (active).

With `FC(F)Sc1ccc(N=C2NN=C(c3ccc4c(c3)OCCO4)CS2)cc1`, the AC50 was 22.4 µM (active).

In the case of `O=C(c1cnccn1)N1CCC2(CC1)CCN(c1ccccn1)CC2`, the “activity, negative = inhibition” value was 0.265%.

Regarding `CC(C)CO/N=C1/C[C@@H](O)[C@@H](O)[C@@H]2[C@@H]3C(=O)N(Cc4ccc5c(c4)OCO5)C(=O)[C@H]3CC[C@H]12`, the “activity, negative = inhibition” value is -12.4% [at 11.4 µM].

Take `CCCOc1ccc(CSC(CC(=O)O)C(=O)O)cc1` (centres undefined): the “activity, negative = inhibition” value was -5.81%.

Turning to `CCCCCCC(C)n1cc(C(C)=O)c(=O)[nH]c1=O` (centres undefined), the “activity, negative = inhibition” value is -56.9%.

In the case of `COc1cccc(CN2C(=O)N(C(C)C)C(N(O)C(=O)NC(C)C)C2(C)C)c1OC` (centres undefined), the AC50 is 15.8 µM (active).

On to `O=C(O)CCC(=O)c1ccc2sc3ccccc3c2c1`, for which the activity, negative = inhibition is -2.22% [at 11.4 µM].

Turning to `CSc1nc2cc(S(=O)(=O)N3CCCCC3)ccc2s1`, the activity, negative = inhibition was -29.2% [at 11.4 µM].

As for `Cc1cc(C(=O)OC2CCOC2=O)c2ccccc2n1` (centres undefined), the “activity, negative = inhibition” value was 0.804%.

In the case of `COc1ccc(Cc2n[nH]c(=O)c3ccccc23)cc1OC`, the AC50 was 25.1 µM (active).

`Clc1ccccc1NN(Cc1ccccn1)c1ccccc1Cl`: the activity, negative = inhibition was -64.2% [at 11.4 µM].

As to `CCOC(=O)c1oc2ccccc2c1NC(=O)c1ccc(S(=O)(=O)N(C)C)cc1`, the AC50 is 0.562 µM (active).

With `Cn1c(COc2nnc(-c3ccc(Cl)cc3)c3ccccc23)nc2ccccc21`, the AC50 was 3.98 µM (active).

As for `O=c1c(-c2ccc(Cl)cc2)[n+]([O-])c2ccccc2n1OCc1ccccn1`, the “activity, negative = inhibition” value was -25.4%.

In the case of `Cc1cc(-c2c(C)[nH]n(-c3ccccc3)c2=O)n(-c2ccccc2)n1`, the AC50 was 1.58 µM (active).

As to `Cn1c(=O)c2c(n(Cc3ccccc3)c1=O)NC(=O)C2CC(=O)NCc1cccc(Cl)c1` (centres undefined), the AC50 was 12.6 µM (active).

As to `Cc1nc(C(=O)Nc2ccc(Cl)cc2Cl)nn1-c1cc(OC(C)C)c(Cl)cc1Cl`, the AC50 was 2.51 µM (active).

Consider `COc1ccc(-c2cc(C(F)(F)F)nc(N3CCOCC3)n2)cc1OC`, for which the AC50 was 3.98 µM (active).

As for `COc1ccc2[nH]cc(CCNc3ncncc3-c3ccccc3C(F)(F)F)c2c1`, the AC50 was 0.1 µM (active).

`Cc1nc(NC(=O)c2ccccc2)sc1-c1csc(Nc2cccc(Cl)c2)n1`: the AC50 was 3.55 µM (active).

As to `COc1ccc(-c2nc3cnc(N4CCN(C)CC4)nc3n(C3CC3)c2=O)cc1`, the “activity, negative = inhibition” value was -12.7%.

Take `C[n+]1ccccc1/C=N\O`: the activity, negative = inhibition was 2.77% [at 25.6 µM].

Take `NC(=O)CN1CCOCCOCCOCCOCCOCC1`: the “activity, negative = inhibition” value was -26.1%.

Regarding `CSc1nnc(-c2sccc2OCc2ccccc2)n1C`, the AC50 is 17.8 µM (active).

For the molecule `Cc1ccccc1-c1ccc2ncnc(N3CCNCC3)c2c1`, the activity, negative = inhibition was 4.82% [at 2.29 µM].

Regarding `CCCn1cnc2c1c(=O)n(CCCCC(C)=O)c(=O)n2C`, the AC50 result is “inactive”.

Regarding `O=C(N/N=C/c1cc([N+](=O)[O-])ccc1N1CCNCC1)c1ccc([N+](=O)[O-])cc1`, the “activity, negative = inhibition” value is -9.44%.

With `Cc1c(C(=O)NC2CCCc3ccccc32)oc2ccc(S(=O)(=O)N3CCOCC3)cc12` (centres undefined), the AC50 is 7.08 µM (active).

As for `CN(c1ccc(C(=O)NC2CC3CCC2C3)cc1)S(C)(=O)=O` (centres undefined), the “activity, negative = inhibition” value is 15.8%.

Regarding `Cc1ccc(CC(=O)N2CCN(c3cccc(C(F)(F)F)c3)CC2)cc1`, the AC50 is 14.1 µM (active).

Regarding `OCCNc1ncnc2c1ncn2[C@@H]1O[C@@H](CO)[C@H](O)[C@@H]1O`, the activity, negative = inhibition is 8.16% [at 11.4 µM].

In the case of `CC1(C)CCC=[N+]1[O-]`, the “activity, negative = inhibition” value was 11.1%.

As for `NCCc1nc(-c2nc(C(=O)O)cs2)cs1`, the activity, negative = inhibition was -10.5% [at 11.4 µM].

Take `CCS(=O)(=O)N1CCC(C(=O)NCCCOC)CC1`: the “activity, negative = inhibition” value is -32.5%.

Turning to `COc1ccc2nc3c(c([Si](C)(C)C(C)(C)C)c2c1)Cn1c-3cccc1=O`, the AC50 was 12.6 µM (active).

On to `COCCn1c(=O)c(-c2ccc(F)c(F)c2)nc2cncnc21`, for which the “activity, negative = inhibition” value was -22.3%.

Regarding `O=C(CSc1ncccn1)Nc1ccc(S(=O)(=O)N2CCCCC2)cc1`, the half-maximal activity concentration (AC50) was 7.94 µM (active).

For `CCCn1c(CC)nc([N+](=O)[O-])c1S(=O)(=O)c1ccccc1`, the “activity, negative = inhibition” value was 5.38%.

`CCOCC(=O)Nc1cc(C(=O)Nc2ccccc2)ccc1Cl`: the AC50 was 5.62 µM (active).

For `Cc1cccn2c(=O)c(C=NCc3ccco3)c(Nc3ccc(SC(F)F)cc3)nc12`, the “activity, negative = inhibition” value is -27.9%.

In the case of `CC(C)(C)c1nnc(NC(=O)c2cc(-c3ccccc3)nc3ccccc23)s1`, the AC50 is 7.08 µM (active).

For the molecule `CN1C[C@H](c2ccccc2)C(O)([C@]2(c3ccccc3)CN(C)C[C@@H](c3ccccc3)C2=O)[C@H](c2ccccc2)C1` (some centres undefined), the “activity, negative = inhibition” value is 5.9% [at 11.4 µM].

`CCN(c1ccccc1)S(=O)(=O)c1ccc(NC(=S)NC(=O)c2ccc(Br)o2)cc1`: the AC50 is 1.58 µM (active).

Regarding `Cn1c(=O)c(-c2cccs2)nc2cnc(OCc3ccccc3)nc21`, the “activity, negative = inhibition” value was -29.1%.

Take `COc1ccc(CO/N=C/c2c(C)[nH]c(=O)[nH]c2=O)cc1`: the “activity, negative = inhibition” value is -23.5%.

As to `CC1Cc2ccccc2N1C(=O)CN1C(=O)COc2ccccc21` (centres undefined), the AC50 was 11.2 µM (active).

As for `CC(C)=NOC[C@@H](O)COCc1ccco1`, the activity, negative = inhibition is 0.0785% [at 11.4 µM].

In the case of `O=C(c1cnccn1)N1CCC[C@@]2(CCN(c3ccncc3)C2)C1`, the AC50 entry was “inactive”.

Regarding `O=C(O)CCCCCCCC(=O)O`, the “activity, negative = inhibition” value was 4.79%.

For the molecule `COc1cc2c(cc1OC)C(C(=O)N1CCOCC1)C(c1cccs1)N(C)C2=O` (centres undefined), the “activity, negative = inhibition” value was 13.6%.

In the case of `Cc1cnc(CNc2ncncc2-c2c(C)noc2C)cn1`, the activity, negative = inhibition was 17.1% [at 2.29 µM].

For the origin of these results see PubChem BioAssay AID1851 (National Center for Advancing Translational Sciences (NCATS), 2009).
